Values joined by “and” are separate entries in the source; they are usually repeats but may differ in a detail not shown here. Equal values may be shown once. Out of some 5,500 compounds screened, about 2,000 (36%) were called active. Roughly 18% stayed inconclusive and do not appear here. Rule as the data show it: active = normalized growth mostly below about 0.91 (no sharp cut-off); inconclusive = no clear call, values can overlap the other calls; inactive = mostly above about 0.92. The list shows a part of the results.
Assay: chemical genetic growth profiling, strain panel (AID 1159580);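 also: tested at 20 µM; growth read once vehicle control cultures reached saturation at 30 °C; 1 = growth at the plate median or of vehicle wells; lower values mean less growth of the strain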
Conditions: S. cerevisiae deletion strains, growth OD
[1] = locus YAL013W, strain DEP1, hits give low values
[2] = locus YBR229C, strain ROT2, hits give low values
[3] = locus YCL061C, strain MRC1, hits give low values
[4] = locus YDL101C, strain DUN1, hits give low values
[5] = locus YDR150W, strain NUM1, hits give low values
[6] = locus YEL061C, strain CIN8, hits give low values
[7] = locus YGR078C, strain PAC10, hits give low values
[8] = locus YHR030C, strain SLT2, hits give low values
[9] = locus YHR087W, strain rtc3, hits give low values
[10] = locus YJR043C, strain POL32, hits give low values
[11] = locus YJR075W, strain HOC1, hits give low values
[12] = locus YLR039C, strain RIC1, hits give low values
[13] = locus YLR058C, strain SHM2 (second series), hits give low values
[14] = locus YLR085C, strain ARP6, hits give low values
[15] = locus YLR262C, strain YPT6, hits give low values
[16] = locus YML094W, strain GIM5, hits give low values
[17] = locus YMR219W, strain ESC1, hits give low values
[18] = locus YMR263W, strain SAP30, hits give low values
[19] = locus YNL153C, strain GIM3, hits give low values
[20] = locus YNL298W, strain CLA4 (second series), hits give low values
[21] = locus YNL322C, strain KRE1, hits give low values
[22] = locus YNR030W, strain Alg12, hits give low values
[23] = locus YPL055C, strain LGE1, hits give low values
[24] = locus YPL241C, strain CIN2, hits give low values
[25] = locus YPR135W, strain CTF4, hits give low values

Measured: normalized growth

OC1(C(F)(F)F)CC(c2ccc3ccccc3c2)=NN1 (centres undefined)
active: [1] 0.205 | locus YAR019C, strain CDC15, hits give low values 0.155 | locus YBL105C, strain PKC1, hits give low values 0.336 | locus YBR135W, strain CKS1, hits give low values 0.263 | locus YBR136W, strain MEC1, hits give low values 0.339 | locus YBR160W, strain CDC28, hits give low values 0.367 | [2] 0.223 | [3] 0.19 | locus YDL017W, strain CDC7, hits give low values 0.373 | locus YDL028C, strain MPS1, hits give low values 0.402 | [4] 0.215 and 0.164 | locus YDL108W, strain KIN28, hits give low values 0.392 | locus YDL132W, strain cdc53, hits give low values 0.234 | locus YDL214C, strain PRR2, hits give low values 0.224 | locus YDR052C, strain DBF4, hits give low values 0.302 | locus YDR054C, strain cdc34, hits give low values 0.233 | [5] 0.397 | locus YDR226W, strain ADK1, hits give low values 0.278 | locus YDR477W, strain SNF1, hits give low values 0.146 | [6] 0.146 | locus YER123W, strain YCK3, hits give low values 0.181 | locus YER133W, strain GLC7, hits give low values 0.135 | locus YFL009W, strain cdc4, hits give low values 0.17 | locus YFL029C, strain CAK1, hits give low values 0.16 | locus YFR003C, strain YPI1, hits give low values 0.405 | locus YFR019W, strain FAB1, hits give low values 0.376 | locus YFR028C, strain CDC14, hits give low values 0.226 | locus YGR040W, strain KSS1, hits give low values 0.135 | locus YGR052W, strain FMP48, hits give low values 0.15 | [7] 0.213 | locus YGR092W, strain DBF2, hits give low values 0.198 | [8] 0.0763 and 0.104 | locus YHR079C, strain IRE1, hits give low values 0.125 | locus YHR082C, strain KSP1, hits give low values 0.141 | [9] 0.442 | locus YHR205W, strain SCH9, hits give low values 0.138 | locus YIL147C, strain SLN1, hits give low values 0.322 | locus YJL095W, strain BCK1, hits give low values 0.115 | locus YJL128C, strain PBS2, hits give low values 0.386 | locus YJL157C, strain FAR1, hits give low values 0.301 | locus YJR016C, strain ILV3, hits give low values 0.162 | [10] 0.245 | locus YJR066W, strain TOR1 (second series), hits give low values 0.192 | locus YJR066W, strain TOR1, hits give low values 0.125 | [11] 0.298 | locus YKL048C, strain ELM1, hits give low values 0.285 | locus YKL067W, strain YNK1, hits give low values 0.279 | locus YKL101W, strain HSL1, hits give low values 0.251 | locus YKL190W, strain CNB1, hits give low values 0.0734 | locus YKL193C, strain SDS22, hits give low values 0.161 | locus YKL203C, strain TOR2, hits give low values 0.13 | [12] 0.13 | [13] 0.274 | [14] 0.0695 | locus YLR113W, strain HOG1, hits give low values 0.15 | locus YLR133W, strain CKI1, hits give low values 0.27 | [15] 0.12 | locus YLR403W, strain SFP1, hits give low values 0.0326 | locus YML070W, strain DAK1, hits give low values 0.211 | [16] 0.192 | locus YMR001C, strain CDC5, hits give low values 0.151 | locus YMR205C, strain PFK2 (second series), hits give low values 0.218 | [17] 0.258 | [18] 0.298 | locus YMR277W, strain FCP1, hits give low values 0.172 | locus YMR307W, strain GAS1, hits give low values 0.13 | locus YNL006W, strain LST8, hits give low values 0.2 | locus YNL020C, strain ARK1, hits give low values 0.257 | [19] 0.239 | locus YNL161W, strain CBK1, hits give low values 0.211 | locus YNL183C, strain NPR1, hits give low values 0.115 | locus YNL207W, strain RIO2, hits give low values 0.195 | locus YNL222W, strain SSU72, hits give low values 0.225 | [20] 0.0831 | locus YNL307C, strain MCK1 (second series), hits give low values 0.228 | [21] 0.571 | [22] 0.108 | locus YOL006C, strain TOP1, hits give low values 0.1 | locus YOL078W, strain AVO1, hits give low values 0.186 | locus YOL136C, strain PFK27, hits give low values 0.211 | locus YOR061W, strain CKA2, hits give low values 0.43 | locus YOR119C, strain RIO1, hits give low values 0.129 | locus YOR231W, strain MKK1, hits give low values 0.132 | locus YOR329C, strain SCD5, hits give low values 0.203 | locus YPL031C, strain PHO85, hits give low values 0.126 | [23] 0.157 | locus YPL153C, strain RAD53, hits give low values 0.115 | locus YPL204W, strain HRR25, hits give low values 0.13 | locus YPL209C, strain IPL1, hits give low values 0.232 | [24] 0.108 | locus YPL256C, strain CLN2, hits give low values 0.147 | locus YPR025C, strain CCL1, hits give low values 0.248 | locus YPR106W, strain ISR1, hits give low values 0.586 | locus YPR111W, strain DBF20, hits give low values 0.715 | [25] 0.163 | strain NNK1, hits give low values 0.492 | strain TSCII, hits give low values 0.18

OC1(C(F)(F)F)CC(c2ccccc2)=NN1 (centres undefined)
active: [15] 0.809
inactive: [1] 0.974 | [2] 0.968 | [3] 0.978 | [4] 0.987 | locus YDL134C, strain PPH21, hits give low values 0.984 | [5] 0.949 | [6] 1 | [7] 0.972 | [8] 1.08 | [9] 0.967 | locus YJL187C, strain SWE1, hits give low values 1 | [10] 0.991 | [11] 0.915 | [12] 0.843 | [13] 0.961 | [14] 1.03 | [16] 1 | [17] 0.976 | [18] 0.976 | [19] 0.981 | [20] 0.989 | [21] 0.953 | [22] 1 | [23] 0.981 | [24] 1.02 | [25] 0.92

— PubChem BioAssay AID1159580 (chemical genetic matrix, 2015)
